Each structure is given as a SMILES string. Records with an inconclusive call do not appear. Entries that show only a call come without a potency. Values without a mark were called inactive. The source made the active and inactive calls. Calls come from the whole dose curve.

The nature of this assay: p53 small molecule agonists, cell-based qHTS assay with rat liver microsomes (AID 1963578). The following applies: HCT-116 p53RE-bla, beta-lactamase ratio, 16 h; series mostly up to 66 µM; activation: at the top concentration. The source says: U.S. Tox21 Program National Center for Advancing Translational Sciences [NCATS] Division of Preclinical Innovation [DPI] U.S. Environmental Protection Agency [EPA] National Institutes of Environmental Health Sciences [NIEHS] National Toxicology Program [NTP] U.S. Food and Drug Administration [FDA] Tox21 Assay Overview: p53, a tumor suppressor protein, is activated following cellular insult, including DNA damage and other cellular stresses. The activation of p53 regulates cell fate by inducing DNA repair, cell cycle arrest, apoptosis, or cellular senescence. The activation of p53, therefore, is a good indicator of DNA damage and other cellular stresses. […] The activation of the reporter gene under culture conditions can be detected by fluorescence intensity. This cell line was used to screen the Tox21 10K compound library in the condition of presence of rat liver microsomes and to identify agonists that activate the p53 signaling pathway after in vitro metabolic activation (Ooka et al., Archive of Toxicology 96:1975-1987, 2022).
Tox21 Assay Protocol Summary: The p53RE-bla cells were dispensed at 4,000cells/3ul/well in 1536-well black-clear bottom plates. After the assay plates were incubated at 37 C, 5% CO2 incubator for 5 hours, 23 nL of compounds dissolved in DMSO, positive controls or DMSO only was transferred to the assay plate. Following compound addition, 3 uL of rat liver microsomes (Molecular Toxicology, Boone, NC) at final concentration of 0.5 mg/mL and 1uL of Beta-Nicotinamide adenine dinucleotide 2-phosphate (NADPH) at final concentration of 0.5 mg/mL were transferred to the assay plate. The plates were incubated at 37 C for 16 hours. 1 uL of LiveBLAzer detection mixture was added to each well and the plates were incubated at room temperature in the dark for 2 h.
On the technique in general: In qHTS, concentration-response curves come from the screen itself.
Turning to `Cc1ccc(C)c(O)c1`, the Potency result is “inactive”.
The same measure, in the same setting: under `C[C@]12C=CC(=O)C=C1CC[C@H]1[C@@H]3C[C@@H](O)[C@](O)(C(=O)CO)[C@@]3(C)C[C@H](O)[C@@]12F` stands “inactive”.
Same read-out and setting: the entry for `CC1(C)[C@@H]2CC[C@@]1(C)C(=O)C2` is “inactive”; for `CCC(C)OC(=O)c1ccc(O)cc1` (stereo not given) it is “inactive”; for `OCCCc1ccccc1` it is “inactive”.
`c1ccc2cc(Nc3ccc(Nc4ccc5ccccc5c4)cc3)ccc2c1`: the “activation” value was 3.93%.
`C=CCCCCCCCCCC`: the Potency result was “inactive”.
On to `C=CC(C)(C)C`, for which the Potency result was “inactive”.
As for `Cc1ccc(C(C)C)cc1`, the “activation” value was -2.79%.
As to `CNC[C@H](O)[C@@H](O)[C@H](O)[C@H](O)CO`, the Potency entry is “inactive”.
Still for that read-out and setting: the entry for `O=C(CC(C(=O)OC1CCCCC1)S(=O)(=O)O)OC1CCCCC1` (stereo not given) is “inactive”; for `CCCCOCCOCCOC(C)=O` it is “inactive”; for `CC1=C(C)S(=O)(=O)CCS1(=O)=O` it is “inactive”.
For the compound `c1ccc2c(c1)[nH]c1ccccc12`, the Potency result is “inactive”.
Consider `Cc1cc(Cc2cc(C)cc(C(C)(C)C)c2O)c(O)c(C(C)(C)C)c1`, for which the Potency result is “inactive”.
On to `CCCCCCCCCCCCOC(=O)c1cc(O)c(O)c(O)c1`, for which the Potency entry was “inactive”.
On the same count and under the same terms, under `Cc1cc(C)c(O)c(C)c1` stands “inactive”.
Regarding `CCCCCCCCCCO`, the Potency result is “inactive”.
Take `NC(=O)NC1NC(=O)NC1=O` (stereo not given): the Potency entry is “inactive”.
As to `COc1ccc([C@@H]2CC(=O)c3c(O)cc(O[C@@H]4O[C@H](CO[C@@H]5O[C@@H](C)[C@H](O)[C@@H](O)[C@H]5O)[C@@H](O)[C@H](O)[C@H]4O)cc3O2)cc1OC`, the Potency entry is “inactive”.
On to `CC(O)C(=O)O` (stereo not given), for which the Potency entry is “inactive”.
In the case of `Cc1ccc(S(=O)(=O)NCl)cc1`, the Potency entry is “inactive”.
On to `NS(=O)(=O)O`, for which the Potency entry is “inactive”.
The same measure, in the same setting: under `CC1(C)C(=O)N(Cl)C(=O)N1Cl` stands “inactive”; under `CCN(CCN)c1cccc(C)c1`, “inactive”; under `OC[C@@H](O)[C@@H](O[C@@H]1O[C@H](CO)[C@H](O)[C@H](O)[C@H]1O)[C@H](O)[C@@H](O)CO`, “inactive”.
Same read-out and setting: under `O=C(O)CN(CC(=O)O)CC(=O)O` stands “inactive”.
As to `CCCCCCCCCCCCN`, the Potency result is “inactive”.
`O=S(=O)(O)c1ccc2cc(O)ccc2c1`: the Potency result was “inactive”.
Same read-out and setting: the entry for `C=C[C@@]1(C)CC(=O)[C@]2(O)[C@@]3(C)[C@@H](O)CCC(C)(C)[C@@H]3[C@H](O)[C@H](OC(C)=O)[C@@]2(C)O1` is “inactive”; for `O=C1CCCCCCCCCCCN1` it is “inactive”.
For `O=S(=O)(O)c1ccc2nc(-c3ccccc3)[nH]c2c1`, the Potency result was “inactive”.
In the case of `CCOC(=O)NNc1nncc2ccccc12`, the Potency result was “inactive”.
On to `O=c1[nH]nnc2ccccc12`, for which the Potency entry is “inactive”.
For `COc1ccc(C(=O)c2ccccc2)c(O)c1`, the Potency entry was “inactive”.
Take `CCc1cccc(C)c1N`: the Potency entry was “inactive”.
Consider `C=CCOC(=O)C(=C)C`, for which the Potency result was “inactive”.
With `COc1ccccc1O`, the Potency entry was “inactive”.
Regarding `CC(=O)CC(=O)N(C)C`, the Potency result is “inactive”.
Turning to `CN(C)c1ccc(C(=C2C=CC(=[N+](C)C)C=C2)c2ccccc2)cc1`, the Potency result is “inactive”.

(Values after PubChem BioAssay (Tox21).)
